From PubChem BioAssay
Gal4-VP16 FLuc: Gal4-VP16 reporter inhibition counter-screen | 310,000 tested, 3.5% active | Potency, µM (highest dose often 53.6 µM), without a hit: at the top dose activity, negative = inhibition, actives largely listed as inhibitors | AID 2546 | Drosophila S2 Gal4-VP16 UAS-luciferase, luminescence, 20 h;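 note: Gal4-VP16 expression switched on by copper sulfate through the metallothionein promoter; nearly all actives have a fitted effect of over 50% in size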
RORgamma inh: blocks mouse ROR gamma transcriptional activity; P51450; AID 2551; 310,000 tested, 5.4% active; Potency, µM (series often up to 53.6 µM), for inactives: at the top dose activity change, negative = inhibition, actives largely listed as inhibitors; Drosophila S2 Gal4-RORgamma UAS-luciferase reporter, 20 h; note: nearly all actives have a fitted effect of over 60% in size
Target sequence (P51450 whole entry, looked up, the tested form may be a part): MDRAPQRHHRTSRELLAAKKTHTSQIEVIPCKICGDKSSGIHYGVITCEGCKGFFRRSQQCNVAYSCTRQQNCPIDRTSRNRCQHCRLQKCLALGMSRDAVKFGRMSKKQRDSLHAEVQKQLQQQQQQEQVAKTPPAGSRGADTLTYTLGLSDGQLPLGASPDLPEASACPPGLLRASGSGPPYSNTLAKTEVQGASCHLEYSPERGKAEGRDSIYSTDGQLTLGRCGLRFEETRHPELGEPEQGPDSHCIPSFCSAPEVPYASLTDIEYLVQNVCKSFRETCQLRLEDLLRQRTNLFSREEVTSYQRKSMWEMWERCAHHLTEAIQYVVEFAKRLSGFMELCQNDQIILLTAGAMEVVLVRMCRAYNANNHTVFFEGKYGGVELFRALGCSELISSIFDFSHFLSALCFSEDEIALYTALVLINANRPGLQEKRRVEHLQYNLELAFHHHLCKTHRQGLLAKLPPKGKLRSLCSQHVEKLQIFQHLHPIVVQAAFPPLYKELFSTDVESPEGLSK
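ROR gamma transcriptional activity was tracked as Gal4-UAS luciferase output in stably transfected Drosophila Schneider cells, with compound added 1 hr before 700 uM copper sulfate induction and a 20 hr ambient-temperature incubation.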
DT40 TDP1 CPT: DT40-hTDP1 cell growth loss with CPT | Potency, µM (series often up to 46.2 µM), for inactives: top-dose activity change, negative = growth inhibition, most hits filed as inhibitors | AID 686979 | 420,000 tested, 12% active | chicken DT40 Tdp1-/-;hTDP1 cells + 20 nM CPT, ATP luminescence, 48 h; note: nearly all actives have a fitted effect of over 55% in size
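Chicken DT40 Tdp1-/- cells stably complemented with human TDP1 were seeded at 400 cells/well in medium containing 20 nM camptothecin, exposed to pin-transferred compounds, and grown at 37 °C for at least 48 hr. Viability was read as ATP luminescence.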
TDP1 inh: blocks human tyrosyl-DNA phosphodiesterase 1; recombinant TDP1, AlphaScreen DNA substrate cleavage; Potency, µM (top dose mostly 130 µM), for inactives: at the top dose activity change, negative = inhibition, most hits filed as inhibitors; 350,000 tested, 0.28% active; note: nearly all actives have a fitted effect of over 40% in size
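Signal: AlphaScreen proximity between streptavidin donor and anti-FITC acceptor beads on intact substrate. Reaction: Tdp1 1 nM, substrate 15 nM final, 5 min RT after 15 min compound preincubation.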
DT40 TDP1 no CPT: qHTS for Inhibitors of human tyrosyl-DNA phosphodiesterase 1 (TDP1): qHTS in cells in absence of CPT. DT40 Tdp1-/- hTDP1 cells, no CPT, ATP luminescence, 48 h. Potency, µM (series often up to 46.2 µM), inactives show top-dose activity change, negative = growth inhibition, hits mostly inhibitors. 420,000 tested, 15% active. AID 686978, 2013; note: nearly all actives have a fitted effect of over 55% in size
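Chicken DT40 Tdp1-/- cells complemented with human TDP1, screened without camptothecin (DMSO vehicle only), 400 cells/well. Compounds pin-transferred, cells incubated at 37 °C for at least 48 hr. Growth read as ATP-dependent luminescence (CellTiter-Glo, 30 min at RT).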
An asterisk follows results filed as active; u = inconclusive; x = no result given; [ ] = dose if it differs, or a comment. An excerpt weighted towards active compounds, which were near 19% of everything screened. Calls come from the whole dose curve; as a rule, active = well fitted curve in the direction sought with a large enough effect; inconclusive = small, poorly fitted or top-dose-only effect, or another doubt; inactive = no such curve, though single readings can be large; an effect the other way counts as inactive or inconclusive. % is set by controls: 0 for no effect and ±100 for the full control effect; potency is the fitted concentration of half-maximal effect.

SMILES	Gal4-VP16 FLuc	RORgamma inh	DT40 TDP1 CPT	TDP1 inh	DT40 TDP1 no CPT
O=C1CSC(=S)N1/N=C/c1ccc(C(F)(F)F)cc1	-1%	u	u	x	u
CC1(C(=O)NCC2CCOCC2)Cc2c(-c3cccc(C(F)(F)F)c3)ccnc2O1 (centres undefined)	x	x	5.2µM*	x	3.3µM*
O=C(Cc1csc(Nc2nc(=S)[nH]c3ccccc23)n1)NCc1ccccc1Cl	-5%	6%	21µM*	10%	4.6µM*
O=P(O)(CN1CCCCCC1)CN1CCCCCC1	x	-10%[0.365 µM]	x	-1%	x
COCCCn1c(SCc2nnc(-c3ccc(OC)c(OC)c3)o2)nc2ccccc2c1=O	-6%	u	u	5%	23µM*
C[n+]1c(/C=C/c2ccc(N)cc2)sc2ccccc21	x	x	18µM*	x	u
COc1cc(-c2nnc3sc(Cc4ccccc4)nn23)cc(OC)c1OC	12%	-10%	21µM*	3%	u
CC1=NOC(=O)/C1=C/c1ccc(-c2ccc(Cl)cc2)o1	u	u	x	-1%	x
O=C(O)C1CC=CCC1C(=O)NCCc1cccc(Cl)c1 (centres undefined)	-16%	3%	-22%	2%	-9%
C[N+](C)(C)CCCCCC(=O)/C=N/O	2%	-1%	8%	-3%	3%
COc1cc(CN(C)c2ccc(S(=O)(=O)N3CCCC3)cn2)ccc1OC(F)F	x	x	u	-12%	u
COC(=O)CCCC[C@@H]1SC[C@@H]2NC(=O)N[C@@H]21	8%	7%	2%	26%	-7%
COc1ccc(C(CNC(=O)COc2cc(C)cc(C)c2)N2CCCCC2)cc1 (centres undefined)	x	x	23µM*	0%	u
CNc1cc(C(=O)O)nc2ccccc12	x	x	0.89µM*	x	1.1µM*
Cc1nc(S/C(=C\c2ccc(OCc3ccccc3Cl)cc2)C(=O)O)n[nH]1	u	1µM*	u	12%	u
CSc1ccc(CNC(=O)C2CCN(c3nnc(-n4cccc4CNc4ccc(C)cc4)s3)CC2)cc1	x	x	u	3%	16µM*
CCc1ccccc1N(C)C(=O)c1cn(-c2cccc(OC)c2)c(=O)c2ccccc12	x	x	15µM*	1%	16µM*
O=C1Nc2ccc([N+](=O)[O-])cc2OC1CCN1CCOCC1 (centres undefined)	-2%	0%	5%	0%	-16%
CCCCC(=O)NNC(=S)NC(=O)CCC	u	10µM*	u	-1%	u
COc1ccc(O[C@H]2C=C[C@@H](c3ccccc3)O[C@@H]2CO/N=C(\C)CCN2CCc3nc(-c4ccccc4)c(-c4ccccc4)cc3C2)cc1	1%[10 µM]	9%[10 µM]	x	12%[21 µM]	x
N#CCSc1nc2ccccc2c(=O)n1CCC(=O)NCCc1ccccc1	-4%	0%	-4%	2%	-1%
CC(=O)Nc1nc2cc3c(cc2s1)OCCO3	-13%	u	u	x	23µM*
COc1ccc(N2CCN(C(c3cccs3)c3nnnn3C3CCCC3)CC2)cc1 (centres undefined)	0%	2%	21µM*	14%	16µM*
CCc1nc(CN2CCCC(C(=O)c3ccc4c5c(cccc35)CC4)C2)c(C)[nH]1 (centres undefined)	-13%	-29%	u	5%	16µM*
O=C(N[C@@H](Cc1ccccc1)C(=O)NC1CCCCCC1)c1ccco1	29%	8%	u	0%	u
SMILES	Gal4-VP16 FLuc	RORgamma inh	DT40 TDP1 CPT	TDP1 inh	DT40 TDP1 no CPT
Cc1cccc(-c2nsc(SCC(=O)c3ccc(Cl)cc3)n2)c1	7%	-12%	u	1%	u
COc1ccc(CNC(=O)c2sc(=O)n(Cc3cc(C(C)=O)ccc3OC)c2C)cc1	x	x	23µM*	x	13µM*
CC(=O)c1cccc(NS(=O)(=O)c2ccc(N/C=C\C(=O)c3ccc(C)cc3)cc2)c1	u	-35%	u	4%	3.7µM*
CCC(C)NC(=O)Cn1c(=O)c2cccn2c2ccc(F)cc21 (centres undefined)	x	x	-12%	-4%	-7%
CC1Sc2ccc(S(=O)(=O)CCC(=O)NCc3ccccc3)cc2NC1=O (centres undefined)	-5%	0%	u	-19%	-1%
COCCN(C(=O)COC(=O)c1ccccc1Nc1ccccc1)c1c(N)n(Cc2ccccc2)c(=O)[nH]c1=O	x	x	21µM*	x	u
Cc1cc(N2CCOCC2)n2nc(C(F)(F)F)c(-c3ccccc3)c2n1	1%	-2%	-4%	x	-7%
Cc1sc(=NC(=O)c2ccco2)n(C)c1-c1ccc(Cl)cc1	-1%	u	12µM*	-3%	12µM*
Cn1cc(/C=N/n2cnc3sc4c(c3c2=O)CCCC4)c2ccccc21	-2%	4%	13µM*	4%	10µM*
CCc1ccc(NC(=S)N2CCCC(C(F)(F)F)C2)cc1 (centres undefined)	u	13µM*	10%	4%	-25%
CCOC(=O)c1c2c(n(-c3ccc(OC)cc3)c1C)C(=O)C(=O)c1ccccc1-2	x	x	3.3µM*	x	2.1µM*
COc1ccc(CCN2C(=O)c3[nH]nc(-c4ccccc4O)c3C2c2ccc(OC)c(OC)c2)cc1 (centres undefined)	x	x	-119%	5%	u
CCOc1ccc(NC(=O)Cn2ncc3c2-c2cc(C)ccc2OC3)cc1	x	x	-9%	3%	-15%
CCOc1ccc(NC(=O)CN(C)C(=O)c2ccc(=O)[nH]c2)cc1OCC	15%	11µM*	-16%	3%	0%
CN(C)CCCNc1nc2cc(-c3ccn[nH]3)sc2c(=O)n1C	x	x	-1%	x	-20%
O=C(CNc1ccccc1)NNC1=NCCC1	u	u	-6%	2%	13%
Cn1cccc1-c1cc2n(n1)CCC(=O)N2CCCC(=O)NCc1ccc(F)cc1	x	x	-19%	7%	-10%
O=C(Nc1ccc(S(=O)(=O)N2CCOCC2)cc1)c1ccco1	2%	28%	-1%	2%	u
O=C(N[C@@H](Cc1ccccc1)C(=O)Nc1ccc(F)cc1)C1CCNCC1	3%	10%	-14%	0%	10%
COc1ccc(NS(=O)(=O)c2ccc3c(c2)CCN3C(=O)CCC(=O)O)cc1Cl	x	x	3%	2%	-6%
Cc1ccc(C)c(N2CCN(c3ncnc4c3cnn4-c3ccccc3)CC2)c1	-17%	-5%	u	6%	u
CCOc1cc(C(=O)NCc2ccc(-c3nc4ccccc4o3)cc2)cc(OCC)c1OCC	12%	8%	u	5%	u
Cc1ccc(C)n1CCN1CCN(C(=O)CSc2nc3ccccc3nc2N2CCOCC2)CC1	0%	3%	-12%	5%	-28%
